Experimental data: the supplement of paper PMC9694430

Columns and labels:
Experiment in all cases: thermal shift delta Tm vs DMSO control; higher = stronger stabilization (binding)
Settings in all cases: 12.5 µM; protein concentration 2 µM
LOC_OS01G57100-cb003 = test system: LOC_OS01G57100-cb003
Summary of the method: (§1)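 Thermal shift values come from differential scanning fluorimetry on purified rice kinase domains made in E. coli, with melting temperatures obtained from Boltzmann fits. Samples of 19.5 μl held 2 μM kinase, 100 mM potassium phosphate pH 7.5, 150 mM NaCl, 10% glycerol, 5 × SYPRO Orange and compound in DMSO, and were heated from 25°C to 95°C at 0.05°C/s. Each shift is a triplicate mean relative to the DMSO-only protein sample.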

LOC_OS01G60330-cb001 = test system: LOC_OS01G60330-cb001
Summary of the method: as §1

LOC_OS01G60700-cb002 = test system: LOC_OS01G60700-cb002
Summary of the method: as §1

LOC_OS01G63280-cb003 = test system: LOC_OS01G63280-cb003
Summary of the method: as §1

LOC_OS01G67340-cb003 = test system: LOC_OS01G67340-cb003
Summary of the method: as §1

LOC_OS01G70970-cb002 = test system: LOC_OS01G70970-cb002
Summary of the method: as §1

LOC_OS02G07810-cb001 = test system: LOC_OS02G07810-cb001
Summary of the method: as §1

LOC_OS02G08530-cb003 = test system: LOC_OS02G08530-cb003
Summary of the method: as §1

LOC_OS02G14120-cb001 = test system: LOC_OS02G14120-cb001
Summary of the method: as §1

LOC_OS02G17970-cb001 = test system: LOC_OS02G17970-cb001
Summary of the method: as §1

LOC_OS02G45750-cb003 = test system: LOC_OS02G45750-cb003
Summary of the method: as §1

LOC_OS02G54510-cb004 = test system: LOC_OS02G54510-cb004
Summary of the method: as §1

LOC_OS03G04050-cb001 = test system: LOC_OS03G04050-cb001
Summary of the method: as §1

LOC_OS03G12390-cb001 = test system: LOC_OS03G12390-cb001
Summary of the method: as §1

LOC_OS03G27990-cb004 = test system: LOC_OS03G27990-cb004
Summary of the method: as §1

LOC_OS03G50450-cb001 = test system: LOC_OS03G50450-cb001
Summary of the method: as §1

LOC_OS03G50810-cb003 = test system: LOC_OS03G50810-cb003
Summary of the method: as §1

LOC_OS04G35114-cb001 = test system: LOC_OS04G35114-cb001
Summary of the method: as §1

LOC_OS04G38480-cb003 = test system: T1, LOC_OS04G38480-cb003
T1 sequence (whole entry): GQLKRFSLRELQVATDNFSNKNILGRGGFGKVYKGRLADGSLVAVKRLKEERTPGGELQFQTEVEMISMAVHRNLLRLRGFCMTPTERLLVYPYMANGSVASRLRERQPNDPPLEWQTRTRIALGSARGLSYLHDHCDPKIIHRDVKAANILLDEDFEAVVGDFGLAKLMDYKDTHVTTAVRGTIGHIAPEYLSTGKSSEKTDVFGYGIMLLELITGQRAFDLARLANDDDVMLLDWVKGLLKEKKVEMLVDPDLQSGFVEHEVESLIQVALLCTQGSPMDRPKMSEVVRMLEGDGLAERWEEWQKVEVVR
Summary of the method: as §1

LOC_OS04G41100-cb001 = test system: T2, LOC_OS04G41100-cb001
T2 sequence (whole entry): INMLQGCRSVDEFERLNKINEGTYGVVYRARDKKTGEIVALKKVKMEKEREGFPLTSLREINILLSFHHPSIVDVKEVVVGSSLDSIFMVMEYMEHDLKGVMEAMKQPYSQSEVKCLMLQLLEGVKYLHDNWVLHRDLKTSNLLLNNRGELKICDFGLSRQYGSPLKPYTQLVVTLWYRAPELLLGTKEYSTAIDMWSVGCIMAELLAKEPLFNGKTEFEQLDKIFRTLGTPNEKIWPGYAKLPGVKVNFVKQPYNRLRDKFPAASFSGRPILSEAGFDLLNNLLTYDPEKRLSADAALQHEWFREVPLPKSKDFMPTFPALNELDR
Summary of the method: as §1
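Also: purified Escherichia coli-expressed rice kinase domain construct.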

| Compound | thermal shift delta Tm (LOC_OS01G57100-cb003) [°C] | thermal shift delta Tm (LOC_OS01G60330-cb001) [°C] | thermal shift delta Tm (LOC_OS01G60700-cb002) [°C] | thermal shift delta Tm (LOC_OS01G63280-cb003) [°C] | thermal shift delta Tm (LOC_OS01G67340-cb003) [°C] | thermal shift delta Tm (LOC_OS01G70970-cb002) [°C] | thermal shift delta Tm (LOC_OS02G07810-cb001) [°C] | thermal shift delta Tm (LOC_OS02G08530-cb003) [°C] | thermal shift delta Tm (LOC_OS02G14120-cb001) [°C] | thermal shift delta Tm (LOC_OS02G17970-cb001) [°C] | thermal shift delta Tm (LOC_OS02G45750-cb003) [°C] | thermal shift delta Tm (LOC_OS02G54510-cb004) [°C] | thermal shift delta Tm (LOC_OS03G04050-cb001) [°C] | thermal shift delta Tm (LOC_OS03G12390-cb001) [°C] | thermal shift delta Tm (LOC_OS03G27990-cb004) [°C] | thermal shift delta Tm (LOC_OS03G50450-cb001) [°C] | thermal shift delta Tm (LOC_OS03G50810-cb003) [°C] | thermal shift delta Tm (LOC_OS04G35114-cb001) [°C] | thermal shift delta Tm (LOC_OS04G38480-cb003) [°C] | thermal shift delta Tm (LOC_OS04G41100-cb001) [°C] |
| --- | --- | --- | --- | --- | --- | --- | --- | --- | --- | --- | --- | --- | --- | --- | --- | --- | --- | --- | --- | --- |
| O=C(NCc1cccc(O)c1)Nc1nc(-c2ccncc2)cs1 | 0.7 | 0.56 | 1.38 | -0.09 | 0.16 | 0.57 | 1.03 | 1.04 | 0.87 | 0.34 | -1.72 | 0.56 | 1.15 | 0.54 | 1.06 | 0.51 | 0.05 | 1.65 | 0.86 | 0.95 |
| COc1ccc(C(=O)Nc2sc3c(c2C(N)=O)CCCC3)cc1OC | 1.3 | 1.24 | 1.23 | 0.62 | 1.69 | 0.41 | 1.01 | 2.12 | 2.58 | 0.27 | 3.21 | 0.13 | 0.38 | 0.22 | 0.12 | 0.38 | 1.2 | 3.8 | 3.31 | 0.28 |
| CC1=C(C(=O)Nc2ccc3[nH]ncc3c2)C(c2ccc(F)cc2)NC(=O)N1 (stereo not given) | 2.16 | 0.38 | 0.62 | 0.82 | 0.41 | 0.4 | -0.36 | 0.77 | 2.32 | 0.88 | 0.98 | 0.18 | 0.57 | 0.72 | 0.46 | 0.58 | 0.64 | 0.48 | 1.84 | 0.33 |
| NC(=O)c1cnc2[nH]ccc2c1N[C@@H]1[C@@H]2CC3C[C@H]1C[C@@](O)(C3)C2 | 0.13 | 10.2 | 1.43 | 3.87 | 3.53 | 6.42 | 0.39 | 3 | 6.44 | 0.82 | 8.38 | 2.49 | -0.03 | 7.42 | 4.38 | 3.97 | 4.9 | 3.87 | 2.99 | 1.15 |
| C=CC(=O)Nc1cccc(Oc2nc(Nc3ccc(N4CCN(C)CC4)cc3)ncc2Cl)c1 | -0.75 | 1.82 | 0.8 | 0.27 | -0.1 | 3.9 | 0.94 | 2.58 | 8.31 | 0 | 3.96 | 0.5 | 0.53 | 3.42 | 2.49 | 1.35 | 4.77 | 3.8 | 1.67 | 1.1 |
| CN1CCN(c2ccc3nc(-c4c(N)c5c(F)cccc5[nH]c4=O)[nH]c3c2)CC1 [Dovitinib (TKI-258) Dilactic Acid] | 1.5 | 13.5 | 1.33 | 1.22 | 6.31 | 7.56 | 1.75 | 4.53 | 6.88 | 0.5 | 16.3 | 1.95 | 0.96 | 4.57 | 8.19 | 5.49 | 1.54 | 9.41 | 1.48 | 0.82 |
